According to PubChem BioAssay (Tox21):
Inconclusive results are not listed. The source made the active and inactive calls. Unless noted, calls come from the whole dose curve; as a rule, active = well fitted curve in the direction sought with a large enough effect in the repeat runs; inconclusive = weak or mixed curves; inactive = no such curve, though single readings can be large; an effect the other way counts as inactive or inconclusive.

Key:
[1] = biological target: Aryl hydrocarbon receptor (Homo sapiens) (UniProt P35869); experiment: qHTS assay to identify small molecule that activate the aryl hydrocarbon receptor (AhR) signaling pathway (AID 743085);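 note: HG2L7.5c1 human HepG2 liver cells with stably integrated DRE-driven firefly reporter; series mostly up to about 70 µM; nearly all actives have a fitted effect of over 15% in size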
Aryl hydrocarbon receptor (Homo sapiens), sequence (P35869 whole entry, looked up): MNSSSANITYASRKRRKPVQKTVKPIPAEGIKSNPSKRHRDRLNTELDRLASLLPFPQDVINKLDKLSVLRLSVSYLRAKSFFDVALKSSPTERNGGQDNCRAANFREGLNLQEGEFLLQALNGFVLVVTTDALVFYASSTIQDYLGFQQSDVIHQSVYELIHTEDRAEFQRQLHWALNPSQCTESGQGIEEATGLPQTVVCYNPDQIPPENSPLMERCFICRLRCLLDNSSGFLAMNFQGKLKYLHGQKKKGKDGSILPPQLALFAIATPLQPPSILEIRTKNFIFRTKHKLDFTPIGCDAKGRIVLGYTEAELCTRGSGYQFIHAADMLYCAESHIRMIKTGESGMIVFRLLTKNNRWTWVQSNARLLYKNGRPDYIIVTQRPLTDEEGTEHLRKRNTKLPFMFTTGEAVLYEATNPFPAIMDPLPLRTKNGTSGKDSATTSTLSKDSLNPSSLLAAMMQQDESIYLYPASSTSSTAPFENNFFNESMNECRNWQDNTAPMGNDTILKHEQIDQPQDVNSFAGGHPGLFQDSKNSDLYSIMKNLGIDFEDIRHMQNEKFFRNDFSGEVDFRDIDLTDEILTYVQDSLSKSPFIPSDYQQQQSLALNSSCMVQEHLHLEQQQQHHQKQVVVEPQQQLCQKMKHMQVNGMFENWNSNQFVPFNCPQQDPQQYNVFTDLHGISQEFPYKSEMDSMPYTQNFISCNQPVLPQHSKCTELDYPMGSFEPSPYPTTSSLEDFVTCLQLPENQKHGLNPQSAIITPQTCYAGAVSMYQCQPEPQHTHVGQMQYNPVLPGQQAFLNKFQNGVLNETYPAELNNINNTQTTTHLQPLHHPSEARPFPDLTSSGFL
How it was run: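 Compounds were tested in HepG2 hepatocellular carcinoma cells harbouring a stably integrated luciferase gene under control of 20 DREs. Increased reporter signal after 24 h treatment at 37C was taken as AhR activation.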

[2] = qHTS assay to identify small molecule that activate the aryl hydrocarbon receptor (AhR) signaling pathway - cell viability counter screen (AID 743086); note: nearly all actives have a fitted effect of over 45% in size; note: potency is the fitted concentration of half-maximal effect;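 for viability change, negative = cytotoxic: HepG2 liver cells carrying the AhR DRE luciferase reporter; series mostly up to about 70 µM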
How it was run: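 HepG2-AhR-luc (HG2L7.5c1) cells, 4000/well, were preincubated 5 h at 37C, exposed to compound in qHTS format for 24 hr at 37C, then given CellTiter-Fluor for 30 min; viability was read as fluorescence in the reporter wells.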

[3] = biological target: Peroxisome proliferator-activated receptor gamma (Homo sapiens) (UniProt P37231); experiment: qHTS assay to identify small molecule agonists of the peroxisome proliferator-activated receptor gamma (PPARg) signaling pathway (AID 743094; active = well fitted activation curve with a large enough effect in the signal ratio in the repeat runs, not every such curve was filed as active; the % refers to the signal ratio)
Peroxisome proliferator-activated receptor gamma (Homo sapiens), sequence (P37231 whole entry, looked up): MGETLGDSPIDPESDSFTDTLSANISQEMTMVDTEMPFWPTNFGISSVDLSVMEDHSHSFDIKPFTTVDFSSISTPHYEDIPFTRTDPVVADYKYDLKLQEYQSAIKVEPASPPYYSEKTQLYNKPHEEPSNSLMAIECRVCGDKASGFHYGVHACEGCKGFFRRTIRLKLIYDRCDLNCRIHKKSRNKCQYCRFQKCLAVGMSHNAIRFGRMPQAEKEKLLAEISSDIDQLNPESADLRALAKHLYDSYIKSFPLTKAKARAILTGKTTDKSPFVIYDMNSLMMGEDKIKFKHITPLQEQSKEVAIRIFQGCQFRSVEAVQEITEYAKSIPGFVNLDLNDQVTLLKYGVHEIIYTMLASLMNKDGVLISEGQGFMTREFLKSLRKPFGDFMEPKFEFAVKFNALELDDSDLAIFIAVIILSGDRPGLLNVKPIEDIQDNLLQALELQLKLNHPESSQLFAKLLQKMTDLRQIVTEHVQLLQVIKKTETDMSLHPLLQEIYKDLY
How it was run: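 Cell-based bla reporter, HEK293H background, PPARg-driven UAS. Pre-incubation 5 h, 37C, 5% CO2. Compound 17 h, 37C. Substrate 1 h RT; fluorescence.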

[4] = biological target: Peroxisome proliferator-activated receptor gamma (Homo sapiens) (UniProt P37231); experiment: qHTS assay to identify small molecule antagonists of the peroxisome proliferator-activated receptor gamma (PPARg) signaling pathway (AID 743191; calls by dose curve; note: series mostly up to about 63 µM; nearly all actives have a fitted effect of over 30% in size)
How it was run: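 GeneBLAzer PPARg UAS-bla HEK293H cells carrying a UAS-driven beta-lactamase reporter were plated at 3000 cells/well, preincubated 5 h at 37C, then given compound for 17 h at 37C; LiveBLAzer B/G FRET substrate was read after 1 h at room temperature.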

[5] = qHTS assay to identify small molecule antagonists of the peroxisome proliferator-activated receptor gamma (PPARg) signaling pathway - cell viability counter screen (AID 743194); note: nearly all actives have a fitted effect of over 55% in size; note: potency is the fitted concentration of half-maximal effect
How it was run: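 PPARg-UAS-bla HEK293H cells were plated, rested 5 h at 37 C, then treated with compounds plus rosiglitazone (50 nM final) for 17 h at 37 C; viability was then read by CellTiter-Glo luminescence after 30 min at room temperature.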

[6] = qHTS assay for small molecule activators of the heat shock response signaling pathway - cell viability counter screen (AID 743209); note: nearly all actives have a fitted effect of over 50% in size
How it was run: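 Same-well multiplex: after 2.5 h room-temperature incubation with LiveBLAzer B/G substrate and fluorescence reading, CellTiter-Glo reagent was added to HSE-bla HeLa cells that had received compound for 5 h at 37 C; luminescence read after 30 min.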

[7] = biological target: Peroxisome proliferator-activated receptor delta (Homo sapiens) (UniProt Q03181); experiment: qHTS assay to identify small molecule agonists of the peroxisome proliferator-activated receptor delta (PPARd) signaling pathway (AID 743212; calls by dose curve)
Peroxisome proliferator-activated receptor delta (Homo sapiens), sequence (Q03181 whole entry, looked up): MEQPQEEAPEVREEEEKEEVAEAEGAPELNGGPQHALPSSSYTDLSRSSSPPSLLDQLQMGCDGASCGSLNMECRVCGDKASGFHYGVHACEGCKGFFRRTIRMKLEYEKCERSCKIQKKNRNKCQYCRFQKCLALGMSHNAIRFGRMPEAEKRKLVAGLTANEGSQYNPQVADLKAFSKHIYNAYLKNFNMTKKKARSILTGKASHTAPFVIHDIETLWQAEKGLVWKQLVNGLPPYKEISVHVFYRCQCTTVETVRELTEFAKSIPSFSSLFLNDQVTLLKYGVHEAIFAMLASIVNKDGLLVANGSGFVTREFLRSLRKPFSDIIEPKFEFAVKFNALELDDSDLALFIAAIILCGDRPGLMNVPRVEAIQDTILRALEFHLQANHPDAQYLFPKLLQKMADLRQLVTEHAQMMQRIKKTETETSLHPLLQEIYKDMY
How it was run: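 Beta-lactamase reporter read by fluorescence (LiveBLAzer B/G FRET, 2 h, room temperature). Test agents, in DMSO, incubated at 37 C with PPARd-bla HEK293H cells.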

[8] = qHTS assay to identify small molecule antagonists of the peroxisome proliferator-activated receptor delta (PPARd) signaling pathway - cell viability counter screen (AID 743213); note: nearly all actives have a fitted effect of over 50% in size; note: potency is the fitted concentration of half-maximal effect
How it was run: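 Same-well viability: cells pre-incubated 5 h, dosed with compound plus 300 nM L165041, kept 17 h at 37 C, FRET substrate 2 h RT, then CellTiter-Glo 30 min RT and luminescence.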

[9] = biological target: Bile acid receptor (Homo sapiens) (UniProt Q96RI1); experiment: qHTS assay to identify small molecule antagonists of the farnesoid-X-receptor (FXR) signaling pathway (AID 743217; active = well fitted inhibition curve with a large enough effect in the signal ratio in the repeat runs, not every such curve was filed as active; the % refers to the signal ratio)
Bile acid receptor (Homo sapiens), sequence (Q96RI1 whole entry, looked up): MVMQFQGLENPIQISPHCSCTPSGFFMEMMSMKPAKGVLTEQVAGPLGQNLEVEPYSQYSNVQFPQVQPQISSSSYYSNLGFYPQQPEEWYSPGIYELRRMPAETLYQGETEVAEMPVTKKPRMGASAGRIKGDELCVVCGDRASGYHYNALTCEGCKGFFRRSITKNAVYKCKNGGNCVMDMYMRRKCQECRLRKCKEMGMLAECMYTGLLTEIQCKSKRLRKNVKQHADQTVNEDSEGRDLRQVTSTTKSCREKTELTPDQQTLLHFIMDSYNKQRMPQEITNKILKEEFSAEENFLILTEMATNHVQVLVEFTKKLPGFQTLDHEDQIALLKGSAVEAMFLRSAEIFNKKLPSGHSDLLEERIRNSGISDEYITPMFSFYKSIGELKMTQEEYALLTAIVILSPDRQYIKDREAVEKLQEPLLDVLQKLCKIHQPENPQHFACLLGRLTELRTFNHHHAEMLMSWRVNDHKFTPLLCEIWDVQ
How it was run: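 FRET fluorescence after 2 h room-temperature LiveBLAzer loading gives the readout. Prior step: FXR-bla HEK 293T cells, seeded and incubated 5 h, received test compounds plus 50 uM final CDCA for 16 h at 37 °C.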

[10] = qHTS assay to identify small molecule agonists of the farnesoid-X-receptor (FXR) signaling pathway - cell viability counter screen (AID 743218); note: nearly all actives have a fitted effect of over 45% in size
How it was run: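 Readout: CellTiter-Glo luminescence, 30 min RT, multiplexed after the FXR-bla FRET reading. HEK 293T FXR-UAS-bla cells received compound 5 h post-plating and were incubated 16 h at 37 C.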

[11] = biological target: Bile acid receptor (Homo sapiens) (UniProt Q96RI1); experiment: qHTS assay to identify small molecule agonists of the farnesoid-X-receptor (FXR) signaling pathway (AID 743220; active = well fitted activation curve with a large enough effect in the signal ratio in the repeat runs, not every such curve was filed as active; the % refers to the signal ratio)
How it was run: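 FXR-UAS-bla HEK 293T cells carrying a UAS-driven beta-lactamase reporter were plated for 5 h at 37C/5% CO2, then exposed to DMSO-dissolved Tox21 10K compounds for 16 h at 37C. A LiveBLAzer B/G FRET substrate was loaded for 2 h at room temperature before fluorescence reading.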

[12] = qHTS assay to identify small molecule antagonists of the farnesoid-X-receptor (FXR) signaling pathway - cell viability counter screen (AID 743221; active = well fitted cell-killing curve with a large enough effect in the repeat runs, not every such curve was filed as active; note: nearly all actives have a fitted effect of over 50% in size)
How it was run: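 Multiplexed counter screen: viability of FXR-bla HEK 293T cells under agonist stimulation by chenodeoxycholic acid (50 uM, final) and test compound for 16 h at 37 C, measured by CellTiter-Glo luminescence in the reporter wells.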

[13] = biological target: Vitamin D3 receptor (Homo sapiens) (UniProt P11473); experiment: qHTS assay to identify small molecule agonists of the vitamin D receptor (VDR) signaling pathway (AID 743222; calls by dose curve)
Vitamin D3 receptor (Homo sapiens), sequence (P11473 whole entry, looked up): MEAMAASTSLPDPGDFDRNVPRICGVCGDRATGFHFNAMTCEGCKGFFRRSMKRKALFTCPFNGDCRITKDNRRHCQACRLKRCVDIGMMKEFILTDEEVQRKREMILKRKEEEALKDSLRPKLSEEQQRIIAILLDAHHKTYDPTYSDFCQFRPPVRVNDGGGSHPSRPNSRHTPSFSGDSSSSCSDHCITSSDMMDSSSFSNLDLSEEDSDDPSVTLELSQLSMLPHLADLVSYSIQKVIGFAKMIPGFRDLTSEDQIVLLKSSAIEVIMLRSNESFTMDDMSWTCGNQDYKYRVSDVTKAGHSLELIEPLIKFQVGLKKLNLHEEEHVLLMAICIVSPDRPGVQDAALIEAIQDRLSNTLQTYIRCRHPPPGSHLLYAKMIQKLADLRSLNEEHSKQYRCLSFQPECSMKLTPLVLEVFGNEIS
How it was run: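 Following 4 h attachment at 37C, VDR-bla cells (2,000 per well) received DMSO-dissolved compounds or controls. After 16 h incubation, LiveBLAzer B/G FRET substrate was added and fluorescence read 2 h later at room temperature.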

[14] = biological target: Vitamin D3 receptor (Homo sapiens) (UniProt P11473); experiment: qHTS assay to identify small molecule antagonists of the vitamin D receptor (VDR) signaling pathway (AID 743223; active = well fitted inhibition curve with a large enough effect in the signal ratio in the repeat runs, not every such curve was filed as active; the % refers to the signal ratio)
How it was run: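 Cells carrying a VDR-driven beta-lactamase reporter (VDR-bla) were co-treated with compound and 3 nM final 1alpha,25-dihydroxyvitamin D3 for 16 h at 37C; reporter activity was measured as FRET substrate fluorescence after 2 h at room temperature.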

[15] = qHTS assay for small molecule agonists of the antioxidant response element (ARE) signaling pathway (AID 743202; active = well fitted activation curve with a large enough effect in the signal ratio in the repeat runs, not every such curve was filed as active; the % refers to the signal ratio)
How it was run: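 Following a 16 h, 37 C exposure of reporter HepG2 cells (ARE-driven beta-lactamase, 2,000 cells/well) to compounds, FRET substrate was applied for 2 h at room temperature and fluorescence intensity recorded.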

[16] = qHTS assay for small molecule activators of the heat shock response signaling pathway (AID 743210; active = well fitted activation curve with a large enough effect in the signal ratio in the repeat runs, with a control signal flat, not every such curve was filed as active; the % refers to the signal ratio; note: series mostly up to about 63 µM)
How it was run: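 Heat shock element–beta-lactamase HeLa reporter cells; qHTS with compounds for 5 h at 37 C; detection by FRET substrate fluorescence after 2.5 h at RT.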

[17] = qHTS assay to identify small molecule agonists of the peroxisome proliferator-activated receptor delta (PPARd) signaling pathway - cell viability counter screen (AID 743211); note: nearly all actives have a fitted effect of over 55% in size
How it was run: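 Counter screen for cytotoxicity run in parallel with the PPARd reporter screen. Beta-lactamase reporter HEK293H cells exposed to compounds 17 h; ATP-based CellTiter-Glo luminescence quantified viability.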

[18] = biological target: Peroxisome proliferator-activated receptor delta (Homo sapiens) (UniProt Q03181); experiment: qHTS assay to identify small molecule antagonists of the peroxisome proliferator-activated receptor delta (PPARd) signaling pathway (AID 743215; active = well fitted inhibition curve with a large enough effect in the signal ratio in the repeat runs, not every such curve was filed as active; the % refers to the signal ratio;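 note: cells stimulated with agonist L165041 at 300 nM final during compound exposure; series mostly up to about 62 µM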)
How it was run: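 Fluorescence from cleaved LiveBLAzer B/G FRET substrate (2 h, room temperature) reports PPARd-driven beta-lactamase in HEK293H UAS-bla cells. Cells had been treated 17 h at 37 C with compound plus 300 nM final L165041.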

[19] = qHTS assay to identify small molecule agonists of the vitamin D receptor (VDR) signaling pathway - cell viability counter screen (AID 743224); note: series mostly up to about 63 µM; nearly all actives have a fitted effect of over 50% in size
How it was run: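 In parallel with the bla FRET readout, cytotoxicity toward VDR-bla cells after 16 h compound exposure was assessed by CellTiter-Glo, with luminescence recorded after a 30 min room-temperature incubation.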

[20] = qHTS assay for small molecule agonists of the antioxidant response element (ARE) signaling pathway - cell viability counter screen (AID 743203; calls by dose curve; note: nearly all actives have a fitted effect of over 55% in size)
How it was run: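 Measured in the same wells as the beta-lactamase ARE reporter, this read-out is CellTiter-Glo luminescence from HepG2 ARE-bla cells given compounds for 16 hrs.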
% is set by controls: 0 for no effect and ±100 for the full control effect.

O=[N+]([O-])c1ccc(O)cc1C(F)(F)F
active: Potency [2] 61.1 µM | Potency [5] 38.9 µM
inactive: Potency [1] | Potency [3] | Potency [4] | Potency [6] | Potency [7] | Potency [8] | Potency [9] | Potency [10] | Potency [11] | Potency [12] | Potency [13] | Potency [14]

C=Cc1ccccc1C=C
inactive: Potency [1] | Potency [2] | Potency [3] | Potency [4] | Potency [5] | Potency [15] | Potency [6] | Potency [16] | Potency [17] | Potency [7] | Potency [8] | Potency [18] | Potency [9] | Potency [10] | Potency [11] | Potency [12] | Potency [13] | Potency [14] | Potency [19]

CCOC(=O)NNc1ccc(N(CC)CC(C)O)nn1 (centres undefined)
inactive: Potency [1] | Potency [2] | Potency [3] | Potency [4] | Potency [5] | Potency [15] | Potency [6] | Potency [16] | Potency [17] | Potency [7] | Potency [8] | Potency [18] | Potency [9] | Potency [10] | Potency [11] | Potency [12] | Potency [14]

CCCCCCOC(=O)C(C)CC (centres undefined)
inactive: Potency [1] | Potency [2] | Potency [3] | Potency [4] | Potency [5] | Potency [20] | Potency [6] | Potency [16] | Potency [17] | Potency [7] | Potency [8] | Potency [18] | Potency [9] | Potency [10] | Potency [11] | Potency [12] | Potency [19]

C=CCCC(=O)/C=C/C1C(C)=CCCC1(C)C (centres undefined)
inactive: Potency [1] | Potency [2] | Potency [3] | Potency [4] | Potency [5] | Potency [15] | Potency [20] | Potency [6] | Potency [16] | Potency [17] | Potency [7] | Potency [8] | Potency [10] | Potency [12] | Potency [13] | Potency [14] | Potency [19]

CCCCNS(=O)(=O)c1ccc(C)cc1
inactive: Potency [1] | Potency [2] | Potency [3] | Potency [4] | Potency [20] | Potency [6] | Potency [16] | Potency [17] | Potency [7] | Potency [8] | Potency [18] | Potency [10] | Potency [19]

O=C(O)O
inactive: activation [1] -1.17% [at 8.47 µM] | viability change, negative = cytotoxic [2] -24.2% [at 8.47 µM] | activation [3] -5.02% [at 7.08 µM] | ratio activity, negative = inhibition [4] -1.11% [at 5.95 µM] | activation [15] -11.2% [at 8.36 µM] | activation [7] -0.685% [at 5.95 µM] | viability change, negative = cytotoxic [10] 5.67% [at 5.95 µM] | activity change, negative = cytotoxicity [12] -10.5% [at 5.95 µM] | activity change, negative = inhibition [14] 0.752% [at 6.95 µM]
active: Potency [8] 2.37 µM

CC(C)OC(=O)C(O)(CC(=O)O)CC(=O)O
inactive: Potency [1] | Potency [2] | Potency [3] | Potency [4] | Potency [5] | Potency [15] | Potency [6] | Potency [17] | Potency [7] | Potency [8] | Potency [9] | Potency [10] | Potency [11] | Potency [13] | Potency [14] | Potency [19]

c1ccc(SSc2ccccc2)cc1
inactive: Potency [1] | Potency [2] | Potency [3] | Potency [4] | Potency [15] | Potency [6] | Potency [17] | Potency [8] | Potency [18] | Potency [12] | Potency [19]

CCc1ccc(Br)cc1
inactive: Potency [1] | Potency [2] | Potency [3] | Potency [4] | Potency [5] | Potency [15] | Potency [6] | Potency [16] | Potency [17] | Potency [7] | Potency [8] | Potency [18] | Potency [9] | Potency [11] | Potency [12] | Potency [13] | Potency [14] | Potency [19]

CCCCOC(=O)CO
inactive: Potency [1] | Potency [2] | Potency [3] | Potency [4] | Potency [5] | Potency [15] | Potency [20] | Potency [6] | Potency [16] | Potency [17] | Potency [7] | Potency [18] | Potency [10] | Potency [12] | Potency [14] | Potency [19]

O=[N+]([O-])c1ccc(F)c(Cl)c1
inactive: Potency [1] | Potency [2] | Potency [3] | Potency [4] | Potency [5] | Potency [15] | Potency [20] | Potency [6] | Potency [17] | Potency [8] | Potency [9] | Potency [10] | Potency [11] | Potency [12] | Potency [13] | Potency [14] | Potency [19]

CCC(COC(=O)CCS)(COC(=O)CCS)COC(=O)CCS
inactive: Potency [1] | Potency [2] | Potency [3] | Potency [4] | Potency [5] | Potency [20] | Potency [6] | Potency [17] | Potency [7] | Potency [8] | Potency [18] | Potency [9] | Potency [10] | Potency [11] | Potency [12] | Potency [13] | Potency [14] | Potency [19]

Clc1sc(Cl)c(Cl)c1Cl
inactive: Potency [1] | Potency [2] | Potency [3] | Potency [4] | Potency [15] | Potency [6] | Potency [16] | Potency [17] | Potency [7] | Potency [8] | Potency [10] | Potency [12] | Potency [14] | Potency [19]

O=C(O)c1ccc2cc(C(=O)O)ccc2c1
inactive: Potency [1] | Potency [2] | Potency [3] | Potency [4] | Potency [15] | Potency [20] | Potency [6] | Potency [16] | Potency [17] | Potency [10] | Potency [12] | Potency [13] | Potency [14] | Potency [19]

CCCCCc1ccc(Cl)cc1
inactive: Potency [1] | Potency [2] | Potency [3] | Potency [4] | Potency [5] | Potency [15] | Potency [20] | Potency [6] | Potency [16] | Potency [17] | Potency [7] | Potency [18] | Potency [9] | Potency [10] | Potency [11] | Potency [12] | Potency [13]

CC(=O)OCC=C(C)C
inactive: Potency [1] | Potency [2] | Potency [3] | Potency [4] | Potency [5] | Potency [20] | Potency [6] | Potency [16] | Potency [17] | Potency [7] | Potency [8] | Potency [10] | Potency [12] | Potency [13] | Potency [14] | Potency [19]
